# Source: PubChem (several laboratories)
# CYP2C19 inh = blockers of cytochrome P450 2C19 activity – biochemical, luminescence, ADME assay, primary screen | CYP2C19 Supersomes, luciferin-H EGE luminescence, 30 min | inhibition, % at 5 µM | 96,000 compounds, 21% hits | AID 778, 2007;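 active means CYP2C19 inhibition above a set limit at 5 µM in the primary screen, cut at about 50% in these data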
# Target sequence (P33261 whole entry, looked up): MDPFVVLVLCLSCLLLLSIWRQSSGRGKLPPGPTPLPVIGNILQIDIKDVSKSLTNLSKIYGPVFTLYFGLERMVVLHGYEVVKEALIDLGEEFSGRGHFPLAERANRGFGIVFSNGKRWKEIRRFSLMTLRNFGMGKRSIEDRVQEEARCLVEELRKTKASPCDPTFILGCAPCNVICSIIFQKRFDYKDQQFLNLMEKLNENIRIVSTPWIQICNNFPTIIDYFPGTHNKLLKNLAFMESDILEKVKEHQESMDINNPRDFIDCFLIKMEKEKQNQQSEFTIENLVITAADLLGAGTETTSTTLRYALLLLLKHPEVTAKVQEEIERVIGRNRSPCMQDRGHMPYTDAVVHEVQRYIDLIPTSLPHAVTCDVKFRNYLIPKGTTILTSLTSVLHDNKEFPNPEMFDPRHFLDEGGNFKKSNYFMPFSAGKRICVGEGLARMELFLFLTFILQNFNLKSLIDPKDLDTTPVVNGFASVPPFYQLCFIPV
# PostGolgi ctrl = growth inhibition of yeast control strain, primary screen, counter-screen for post-Golgi transport modulator project. efflux-deficient yeast background strain, growth absorbance A615, 16 h. inhibition, % at 10 µM. AID 738, 2007. 98,000 compounds, 5% hits
# CYP2C9 inhib = blockers of cytochrome P450 2C9 activity – biochemical, luminescence, ADME assay, primary screen; P11712; CYP2C9 Supersomes, luciferin-H conversion; 96,000 compounds, 20% hits; inhibition, % at 5 µM; AID 777, 2007;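 active means blocking of liver enzyme CYP2C9 beyond about 50% at 5 µM, limit read from the data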
# CYP2C19 activ = human CYP2C19 activators, primary screen, biochemical, luminescence; Cytochrome P450 2C19 (Homo sapiens), P33261; recombinant CYP2C19, luciferin-H EGE luminescence; active compounds read high; 0 = fully inhibited enzyme, 1 = untreated enzyme; activation factor at 5 µM; 96,000 tested, under 10 active; AID 1025, 2008;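 active means activation factor of at least 2 at 5 µM in the primary screen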
# CYP2C9 activ = human CYP2C9 activators, primary screen, biochemical, luminescence. recombinant CYP2C9, luciferin-H conversion; active compounds read high; factor 1 = untreated enzyme, 0 = blocked. activation factor at 5 µM. 96,000 compounds, 1.4% hits. AID 1024, 2008;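 active means activation factor of 2 or more for CYP2C9 at a 5 µM dose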
# PostGolgi yeast = phenotypic screen on post-Golgi transport, primary screen. post-Golgi transport phenotypic cell assay. inhibition, % at 10 µM. 98,000 compounds, 0.9% hits. AID 739, 2007;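 further: yeast cells grown in 1536-well plates; yeast grown about 18 h at 30C before absorbance read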
# A number is an active result; n = inactive; x = no result shown. Compounds with a hit are over-represented: about 32% of the library has one in this group of screens. Unless noted, no stated cut-off is given here; in the data, active means inhibition above about 30%; inactive means the rest.
SMILES,CYP2C19 inh,PostGolgi ctrl,CYP2C9 inhib,CYP2C19 activ,CYP2C9 activ,PostGolgi yeast
O=C(Nc1ccccc1C(=O)N1CCOCC1)c1cccc(S(=O)(=O)N2CCCC2)c1,n,n,n,n,n,n
CCc1ccc(C(=O)CCC2CCCCC2=O)cc1 (stereo not drawn),n,n,n,n,n,n
C=CCn1c(-c2cccnc2Cl)nc2cc(Cl)c(Cl)cc21,n,36.1,57.1,n,n,n
C=CCn1c(SCc2ccc3c(c2)OCO3)nc2scc(-c3ccco3)c2c1=O,n,n,n,n,n,n
O=[N+]([O-])c1cccc(C(=Nc2ccccc2Cl)NO)c1,87.4,n,61.7,n,n,n
COc1ccccc1NC(=O)C1C2CCCCC21 (stereo not drawn),n,n,n,n,3.6,n
Fc1ccccc1-c1nc(-c2ccccc2)no1,x,n,x,x,x,n
Cc1ccc(CN(Cc2cc3cc4c(cc3[nH]c2=O)OCCO4)Cc2nnnn2Cc2ccco2)cc1,88.5,n,95.8,n,n,n
COc1ccc(-n2ccc(-c3nn(-c4cccc(C(F)(F)F)c4)ccc3=O)n2)cc1,82,31,83,n,n,n
O=C(CSc1nc(-c2ccc(F)cc2)cs1)N1CCN(C(=O)c2ccco2)CC1,76,n,n,n,n,n
O=C(NCc1ccccc1)c1c(O)c2cccc3c2n(c1=O)CCC3,n,n,n,n,n,n
CN1C(=O)CSc2ccc(NC(=O)NCc3cccnc3)cc21,56,n,72,n,n,n
CC(C)CNS(=O)(=O)c1ccc(S(=O)(=O)N2CCN(CCC#N)CC2)cc1,n,n,n,n,n,n
CC1CCCC(NC(=O)COC(=O)c2ccc(N(C)C)cc2)C1C (stereo not drawn),83,n,54,n,n,n
Cc1nn(-c2ccccc2)c(Cl)c1C1C(C#N)=C(N)Oc2n[nH]c(C)c21 (stereo not drawn),83.1,n,77.6,n,n,n
COc1ccc(-c2cc(-c3ccccc3)n3ncnc3n2)cc1,n,n,n,n,n,n
COc1ccccc1-c1cc(C(=O)Nc2cccnc2)no1,n,n,n,n,2.1,n
O=C(Nc1ccc(Cl)c(Cl)c1)Oc1ccc(NC(=O)c2ccco2)cc1,n,n,n,n,n,n
c1ccc(COc2ccc(CNCc3cccs3)cc2)cc1,54,n,n,n,n,n
COc1cccc(-c2nn(C)c3sc(C(=O)Nc4ccc5c(c4)OCCO5)cc23)c1,n,37,n,n,n,n
CCCn1c(C)cc(=O)c2cc(NC(=O)c3cnccn3)ccc21,n,n,n,n,n,n
CCOC(=O)c1c(NC(C)=O)sc2c(OC(C)=O)cccc12,n,n,n,n,n,n
Cc1ccc(NCc2nnc(SCC(=O)Nc3ncc(C)s3)n2Cc2ccco2)c(C)c1,n,n,n,n,n,n
O=C(CSc1nnc(Cc2cccs2)n1Cc1ccco1)Nc1ccc(Cl)cc1Cl,n,n,61.9,n,n,n
COc1ccc(NC(=O)Nc2ccccc2OC)cc1,87,n,n,n,n,n
Cc1ccc(C(C)C)c(Oc2nnnn2-c2ccccc2)c1,90.6,n,75.9,n,n,n
COc1ccc(-c2cc(C(F)F)n3ncc(C(=O)N4CCCCC4)c3n2)cc1,n,n,n,n,n,n
CCOC(=O)c1c(C#N)c(SCC(=O)Nc2ccc(OC)cc2)nc2c1CN(CC)CC2,52,n,98,n,n,n
COc1ccc(Nc2oc(COc3ccc(Cl)cc3)nc2C#N)cc1,n,n,n,n,n,n
COc1cc2ccccc2cc1-c1nnc(COc2ccccc2)o1,n,n,n,n,n,n
